Laboratory results as given in PubChem BioAssay AID652071 (NMMLSC, 2013).
Active and inactive are the calls of the source. No rule for the calls is given here.

assay: V-ATPase proton transport modulators in yeast, dose response, S. cerevisiae, pHLuorin, powder set 4 (AID 652071); conditions: S. cerevisiae pHLuorin cytosolic pH fluorescence; series mostly up to 100 µM

outcome, inactive:
O=C(Nc1ccccc1N1CCCCC1)c1cccc(C(F)(F)F)n1
CN1CCN(c2ccccc2NC(=O)c2cncc(N)n2)CC1
CC(=O)N1CCN(c2ccccc2NC(=O)c2ccc(C(C)(C)C)o2)CC1
O=C(Nc1ccccc1N1CCCCC1)c1cc(Cl)ccn1
COCc1ccc(C(=O)Nc2ccccc2N2CCN(C(C)=O)CC2)o1
CN1CCN(c2ccccc2NC(=O)c2ccc(-c3ccccc3)o2)CC1
COCc1ccc(C(=O)Nc2ccccc2N2CCCCC2)o1
O=C(Nc1ccccc1N1CCCCC1)c1cccc(Br)n1
Nc1cncc(C(=O)Nc2ccccc2N2CCCCC2)n1
COCc1cccc(C(=O)Nc2ccccc2N2CCN(C)CC2)c1
CC(=O)N1CCN(c2ccccc2NC(=O)c2cccc(S(=O)(=O)N(C)C)c2)CC1
Cc1cncc(C(=O)Nc2ccccc2N2CCCCC2)n1
CC(=O)N1CCN(c2ccccc2NC(=O)c2ccc(S(C)(=O)=O)o2)CC1
CC(=O)N1CCN(c2ccccc2NC(=O)c2cncc(C)n2)CC1
O=C(Nc1ccccc1N1CCCCC1)c1ccc(C(F)(F)F)o1
NC(=O)c1cccc(C(=O)Nc2ccccc2N2CCCCC2)c1
O=C(Nc1ccccc1N1CCCCC1)c1cncc(Cl)n1
CN(C)Cc1ccc(C(=O)Nc2ccccc2N2CCCCC2)o1
CC(=O)N1CCN(c2ccccc2NC(=O)c2cccc(C(N)=O)c2)CC1
